Data on 6 compounds can be found in PubChem BioAssay.

Assay [1] concerns Plasmodium falciparum Sir2 (PF13_0152, Sir2A). Nature of the assay: Plasmodium falciparum Sir2A binding compounds – biochemical, small-molecule microarray, 635 nm fluorescence, primary screen (AID 1098).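 Further: score merges spot fluorescence intensity with its signal-to-noise ratio.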 As to conditions: fluorescence 635 nm, higher = more signal.
A short description of assay [2]: probe aDKK1 binding to arrayed compounds – biochemical, biotinylated probe, 635/667 nm fluorescence, primary screen (AID 1099).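 Further: score merges 667nm spot fluorescence with signal to noise across triplicate slides.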 Particulars: small-molecule microarray, higher = more signal.
Assay [3] is described as follows: probe aCHRDL2 binding to arrayed compounds – biochemical, biotinylated probe, 635/667 nm fluorescence, primary screen (AID 1100). As to conditions: small-molecule microarray, higher = more signal.
Assay [4] is described as follows: change in splice reporter luminescence, either direction, cell-based, HEK293, spliceosome inhibition project, primary screen (AID 1101).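 Further: HEK293 cells carrying a splicing-competent luciferase reporter gene; test concentration not given here.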 As to conditions: HEK293 splicing luciferase reporter, 24 h, higher = more signal, called active from +8 up or from −8 down.
Assay [5] deals with Fibroblast growth factor 10 (Homo sapiens) (UniProt O15520). Nature of the assay: compounds binding fibroblast growth factor 10 – biochemical, small-molecule microarray, 635 nm fluorescence, primary screen (AID 1102). As to conditions: FGF10 binding, fluorescence 635 nm, higher = more signal.
Fibroblast growth factor 10 (Homo sapiens), sequence (O15520 whole entry, looked up): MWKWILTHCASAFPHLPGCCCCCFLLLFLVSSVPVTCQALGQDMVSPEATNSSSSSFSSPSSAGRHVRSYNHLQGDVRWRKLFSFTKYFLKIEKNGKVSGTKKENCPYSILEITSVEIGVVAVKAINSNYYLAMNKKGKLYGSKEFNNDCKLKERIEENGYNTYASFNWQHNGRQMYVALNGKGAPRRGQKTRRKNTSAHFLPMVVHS
Assay [6] deals with glycogen synthase kinase-3 (GSK3A per assay name; protocol says GSK3B). Nature of the assay: compounds binding glycogen synthase kinase-3 – biochemical, small-molecule microarray, 635 nm fluorescence, GSK3A, primary screen (AID 1103). Further: the record names both GSK3A and GSK3B. Particulars: fluorescence 635 nm, higher = more signal.
For assay [7], the target named is Epidermal growth factor receptor (Homo sapiens) (UniProt P00533). Nature of the assay: compounds binding epidermal growth factor receptor – biochemical, small-molecule microarray, 635 nm fluorescence, primary screen (AID 1104).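 Further: score merges 667 nm emission intensity with spot signal to noise over triplicate slides.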 Particulars: EGFR binding, higher = more signal.
Epidermal growth factor receptor (Homo sapiens), sequence (P00533 whole entry, looked up): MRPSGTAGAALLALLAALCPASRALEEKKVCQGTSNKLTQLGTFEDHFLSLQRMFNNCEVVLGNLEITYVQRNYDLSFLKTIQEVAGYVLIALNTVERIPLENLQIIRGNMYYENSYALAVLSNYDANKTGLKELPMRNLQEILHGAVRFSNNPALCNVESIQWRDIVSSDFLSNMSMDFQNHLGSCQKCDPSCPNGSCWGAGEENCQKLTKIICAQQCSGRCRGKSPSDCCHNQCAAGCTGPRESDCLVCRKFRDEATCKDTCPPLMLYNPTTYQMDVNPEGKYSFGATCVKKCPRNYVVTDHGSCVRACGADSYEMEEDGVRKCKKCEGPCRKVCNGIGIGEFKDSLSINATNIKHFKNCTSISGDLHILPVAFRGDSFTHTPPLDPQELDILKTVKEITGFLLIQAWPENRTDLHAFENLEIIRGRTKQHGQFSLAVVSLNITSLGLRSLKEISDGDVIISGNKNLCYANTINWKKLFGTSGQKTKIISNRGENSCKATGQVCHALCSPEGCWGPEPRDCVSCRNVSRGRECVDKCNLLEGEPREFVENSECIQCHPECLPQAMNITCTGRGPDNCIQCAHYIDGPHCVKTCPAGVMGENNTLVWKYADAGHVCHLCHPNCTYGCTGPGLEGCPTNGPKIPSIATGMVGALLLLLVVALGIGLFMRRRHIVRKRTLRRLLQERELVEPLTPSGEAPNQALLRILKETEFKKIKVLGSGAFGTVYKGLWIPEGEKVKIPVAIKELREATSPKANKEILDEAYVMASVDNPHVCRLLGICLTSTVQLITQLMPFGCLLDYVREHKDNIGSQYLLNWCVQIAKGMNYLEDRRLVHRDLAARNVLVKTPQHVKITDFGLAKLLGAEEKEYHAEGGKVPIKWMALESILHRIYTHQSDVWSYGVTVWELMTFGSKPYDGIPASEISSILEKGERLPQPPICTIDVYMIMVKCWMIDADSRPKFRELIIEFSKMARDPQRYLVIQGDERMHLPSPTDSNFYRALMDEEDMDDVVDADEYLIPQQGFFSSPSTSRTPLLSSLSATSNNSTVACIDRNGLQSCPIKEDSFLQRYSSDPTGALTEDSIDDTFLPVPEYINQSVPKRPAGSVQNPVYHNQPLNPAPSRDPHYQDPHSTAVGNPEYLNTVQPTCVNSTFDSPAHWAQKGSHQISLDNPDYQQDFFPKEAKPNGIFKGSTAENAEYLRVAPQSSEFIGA
For assay [8], the target named is Follistatin-related protein 3 (Homo sapiens) (UniProt O95633). Nature of the assay: compounds binding follistatin-related protein 3 – biochemical, small-molecule microarray, 635 nm fluorescence, primary screen (AID 1105).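 Further: score merges emission near 667 nm and signal to noise per printed spot across three slides.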 As to conditions: FSTL3 binding, higher = more signal.
Follistatin-related protein 3 (Homo sapiens), sequence (O95633 whole entry, looked up): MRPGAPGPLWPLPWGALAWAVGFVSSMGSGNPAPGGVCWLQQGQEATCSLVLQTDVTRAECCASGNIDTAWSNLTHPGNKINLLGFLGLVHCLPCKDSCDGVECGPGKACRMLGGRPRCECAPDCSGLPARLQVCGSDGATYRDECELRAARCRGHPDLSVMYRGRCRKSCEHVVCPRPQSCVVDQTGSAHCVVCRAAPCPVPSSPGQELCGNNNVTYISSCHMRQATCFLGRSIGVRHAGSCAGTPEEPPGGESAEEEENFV
Assay [9] has as its target Dickkopf-related protein 1 (Homo sapiens) (UniProt O94907). Nature of the assay: small molecules binding DKK1 protein – biochemical, small-molecule microarray, 635 nm fluorescence scan, primary screen (AID 1106).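 Further: score merges emission near 667 nm with signal to noise over three replicate slides.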 As to conditions: higher = more signal.
Assay [10] concerns Inhibin beta A chain (activin A). Nature of the assay: small molecules binding activin A – biochemical, small-molecule microarray, 635 nm fluorescence scan, primary screen (AID 1107).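 Further: mouse activin A protein probed at 4.33 µg/mL on printed slides; score merges bound-protein fluorescence near 667 nm with spot signal-to-noise.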 Particulars: INHBA, higher = more signal.
Assay [11] relates to Human papillomavirus type 1a protein E7 (residues 44-93). Nature of the assay: small molecules binding HPV E7 44-93 – biochemical, small-molecule microarray, residues 44-93, 635 nm fluorescence, primary screen (AID 1108).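 Further: E7 fragment applied at 1 µg/mL in TBST for 1 h at 4 C; score combines spot fluorescence with its signal to noise ratio.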 As to conditions: fluorescence 635 nm, higher = more signal.
A short description of assay [12]: hepatitis C replication reporter changes, two-sided – Huh7 cells, luciferase reporter, HCV replication inhibitor project, primary screen (AID 1109).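 Further: huh7 hepatoma cells harbouring a luciferase neomycin HCV replicon reporter; luciferase luminescence as measure of HCV replicon replication; test concentration not given here.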 As to conditions: Huh7 HCV replicon luciferase reporter, 48 h; higher = more signal. For orientation: A reporter such as luciferase makes a cellular process visible.
Assay [13] deals with Left-right determination factor 2 (Homo sapiens) (UniProt O00292). Nature of the assay: small molecules binding LEFTY2 protein – biochemical, small-molecule microarray, 635 nm fluorescence scan, primary screen (AID 1110). Particulars: higher = more signal.
Left-right determination factor 2 (Homo sapiens), sequence (O00292 whole entry, looked up): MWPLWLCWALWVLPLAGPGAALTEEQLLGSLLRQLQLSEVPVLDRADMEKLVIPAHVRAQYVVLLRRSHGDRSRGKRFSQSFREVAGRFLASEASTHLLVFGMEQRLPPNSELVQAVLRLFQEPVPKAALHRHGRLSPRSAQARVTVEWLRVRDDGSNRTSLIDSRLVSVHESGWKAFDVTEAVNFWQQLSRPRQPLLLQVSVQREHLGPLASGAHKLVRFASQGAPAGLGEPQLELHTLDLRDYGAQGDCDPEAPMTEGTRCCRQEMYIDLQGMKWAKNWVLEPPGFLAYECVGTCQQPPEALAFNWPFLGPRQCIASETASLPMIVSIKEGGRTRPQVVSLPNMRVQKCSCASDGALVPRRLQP
Assay [14] deals with Calmodulin-1 (Homo sapiens) (UniProt P0DP23). Nature of the assay: small molecules binding calmodulin-1 with EGTA – biochemical, small-molecule microarray, Cy5-labelled CALM1, profiling panel (AID 1111).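 Further: labelled calmodulin applied in Tris saline Tween buffer holding calcium plus EGTA and DTT.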 Particulars: Cy5-CALM1 binding fluorescence, higher = more signal.
Assay [15] shares this target. Nature of the assay: small molecules binding Ca-loaded calmodulin-1 – biochemical, small-molecule microarray, Cy5-labelled CALM1, plus calcium, artefact control for SMM control-protein annotation, profiling panel (AID 1112).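 Further: score merges spot fluorescence with signal to noise from triplicate slides.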 Particulars: Cy5-CALM1 binding fluorescence, higher = more signal.
A short description of assay [16]: probe aWnt5a binding to arrayed compounds – biochemical, biotinylated probe, 635/667 nm fluorescence, primary screen (AID 1113).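 Further: score merges 667 nm fluorescence intensity with signal-to-noise per printed feature.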 As to conditions: small-molecule microarray, higher = more signal.
Assay [17] can be described thus: probe aShh binding to arrayed compounds – biochemical, biotinylated probe, 635/667 nm fluorescence, primary screen (AID 1114).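 Further: probe is biotin-labelled aShh protein from a stem cell growth factor screen; measures binding of labelled protein to compounds printed on the slide; score merges feature fluorescence at 667 nm with signal-to-noise.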 As to conditions: small-molecule microarray, higher = more signal.
Assay [18] is described as follows: probe aNog binding to arrayed compounds – biochemical, biotinylated probe, 635/667 nm fluorescence, primary screen (AID 1115).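 Further: probe is biotinylated aNog protein used at 0.15 µg/mL for 1 h at 4 C; z-score combines 667 nm fluorescence of each spot with its signal to noise.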 Particulars: small-molecule microarray, higher = more signal.
For assay [19], the target named is Torsin-1A-interacting protein 1 (Homo sapiens) (UniProt Q5JTV8). Nature of the assay: compound microarray binding of lysate hLAP1 – cell lysate, small-molecule microarray, COS7 lysate, 635/667 nm fluorescence, primary screen (AID 1116). As to conditions: 635 nm fluorescence, higher = more signal.
Torsin-1A-interacting protein 1 (Homo sapiens), sequence (Q5JTV8 whole entry, looked up): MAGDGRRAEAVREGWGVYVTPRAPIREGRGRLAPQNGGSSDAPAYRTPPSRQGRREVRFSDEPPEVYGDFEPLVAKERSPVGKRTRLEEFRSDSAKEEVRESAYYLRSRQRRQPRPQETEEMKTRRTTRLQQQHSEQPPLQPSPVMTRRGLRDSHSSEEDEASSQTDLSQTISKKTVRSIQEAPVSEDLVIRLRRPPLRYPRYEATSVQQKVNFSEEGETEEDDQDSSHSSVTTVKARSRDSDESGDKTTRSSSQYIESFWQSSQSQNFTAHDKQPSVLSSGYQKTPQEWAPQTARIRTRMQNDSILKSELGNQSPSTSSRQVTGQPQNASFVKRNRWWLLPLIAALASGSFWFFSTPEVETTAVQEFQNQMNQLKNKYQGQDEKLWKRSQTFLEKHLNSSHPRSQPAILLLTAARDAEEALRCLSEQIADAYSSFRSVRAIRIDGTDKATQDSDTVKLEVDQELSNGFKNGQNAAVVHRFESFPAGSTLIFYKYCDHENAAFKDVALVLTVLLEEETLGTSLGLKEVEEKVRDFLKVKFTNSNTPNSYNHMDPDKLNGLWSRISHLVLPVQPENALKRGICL
Assay [20] has as its target Alpha-bungarotoxin (Bungarus multicinctus) (UniProt P60615). Nature of the assay: compounds binding labelled alpha-BTX control protein – biochemical, small-molecule microarray, Alexa647 label, 635/667 nm fluorescence, artefact control for SMM control protein annotation, profiling panel (AID 1117). Particulars: alpha-BTX-A647 binding fluorescence, higher = more signal.

The source made the active and inactive calls.

Alpha-bungarotoxin (Bungarus multicinctus), sequence (P60615 whole entry, looked up): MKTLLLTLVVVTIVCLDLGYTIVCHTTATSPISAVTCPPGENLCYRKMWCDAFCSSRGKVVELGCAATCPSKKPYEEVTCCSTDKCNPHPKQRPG
Dickkopf-related protein 1 (Homo sapiens), sequence (O94907 whole entry, looked up): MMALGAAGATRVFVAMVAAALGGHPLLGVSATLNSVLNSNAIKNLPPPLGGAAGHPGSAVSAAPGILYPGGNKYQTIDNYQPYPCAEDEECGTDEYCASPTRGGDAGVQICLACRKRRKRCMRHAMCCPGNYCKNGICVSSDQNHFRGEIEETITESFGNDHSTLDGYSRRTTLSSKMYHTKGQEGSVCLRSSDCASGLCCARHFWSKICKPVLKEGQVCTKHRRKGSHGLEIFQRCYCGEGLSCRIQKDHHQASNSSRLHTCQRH

`COc1c(C)cc(-c2cc3c(c(CCc4ccccc4)n2)[Si](C(C)C)(C(C)C)O[C@H]3c2ccccc2)cc1C`: the composite z-score in [1] was 0.994; in assay [2], -0.137; in [3] it was -0.169; in assay [5], -0.168; in assay [6], -0.914; in [7], -0.275. Besides, the composite z-score was -0.257 in [8]; -0.204 in [9]; -0.0185 in assay [10]; -0.52 in assay [11]; -0.124 in assay [13]; 0.261 in assay [14]. For the same compound, the composite z-score was 0.502 in assay [15]; 0.0136 in assay [16]; 0.0008 in [17]; 0.0225 in [18]; -0.445 in assay [19]; -0.176 in assay [20]. Further, the z-score is -1.48 (inactive) in assay [4] and -3.84 in assay [12].

On to `NCCCCCCNC(=O)[C@@H]1C[C@@H]2C(=O)NCC(=O)N2[C@@H]1c1cccc(OCCO)c1`, for which the composite z-score in [1] came to 1.6; in assay [2] it was 0.45; in [3], 0.0888; in [5], 1.37; in assay [6] it was 1.3; in assay [7], 0.702. In addition, the composite z-score in assay [8] was 0.98; in assay [9], 1.32; in assay [10], 1.12; in assay [11] it was 1.3; in assay [13] it was 1.09; in assay [14] it was -0.115. In addition, the composite z-score in [15] was 0.293; in [16], 0.14; in assay [17] it was 0.0639; in [18], -0.077; in [19] it was 0.95; in assay [20], 0.872. Also, the z-score was -0.734 (inactive) in assay [4] and -0.453 in assay [12].

On to `CCCC=C(CCC)[C@@H](NC(=O)c1ccc(C(=O)OC)cc1)c1ccc(C(=O)OC)cc1`, for which the composite z-score in assay [1] is -0.427; in assay [2], 0.816; in assay [3], 0.48; in assay [5] it was -0.363; in [6], -0.197; in [7] it was -0.195. For the same compound, the composite z-score is -0.0762 in assay [8]; -0.158 in assay [9]; 0.804 in assay [10]; 0.981 in assay [11]; -0.634 in assay [13]; 1.48 in [14]. In addition, the composite z-score in assay [15] was 1.06; in [16], 0.313; in assay [17] it was 1.45; in assay [18] it was -0.316; in [19], 0.253; in [20], -0.037. In addition, the z-score is -1.32 (inactive) in assay [4] and -0.682 in assay [12].

On to `O=C(NCC(F)(F)F)[C@@H]1c2ccccc2C(=O)N(Cc2cc(C(F)(F)F)cc(C(F)(F)F)c2)[C@H]1c1ccc(CO)cc1`, for which the composite z-score in [1] was 1.78; in [2] it was -0.207; in assay [3], 0.272; in [5], 0.728; in assay [6], -0.137; in assay [7] it was -0.284. In addition, the composite z-score in assay [8] was -0.145; in assay [9] it was 0.382; in assay [10], 0.0807; in assay [11] it was 0.236; in assay [13], -0.244; in assay [14], -0.0722. Also, the composite z-score in assay [15] was 0.122; in assay [16], 0.0377; in [17] it was -0.0035; in assay [18] it was -0.103; in assay [19] it was 0.653; in assay [20], 0.0956. Also, the figures for the z-score in assay [4] and in assay [12] were 0.245 (inactive) and -1.04, respectively.

Consider `N#Cc1ccc(NN2C(C(O)c3ccc(B(O)O)cc3)C=CC3CN(c4ccccc4)C(=O)C32)cc1` (stereo not given), for which the composite z-score in [1] was 0.35; in [2] it was 0.0933; in [3], 0.584; in assay [5], -0.792; in assay [6] it was -0.824; in assay [7], -0.533. In addition, the composite z-score was -0.172 in assay [8]; -0.445 in assay [9]; 0.462 in [10]; -0.664 in assay [11]; -0.193 in assay [13]; 0.0251 in assay [14]. The composite z-score in assay [15] is -0.408; in assay [16], -0.144; in [17], -0.237; in [18], -0.196; in assay [19] it was 0.11; in assay [20] it was -0.0348. Moreover, the results for the z-score in assay [4] and in assay [12] were 0.441 (inactive) and 0.277, respectively.

For the compound `O=C(NC1CC1)[C@@H]1c2ccccc2C(=O)N(C2CCCCC2)[C@H]1c1ccc(CO)cc1`, the composite z-score in assay [1] came to 0.891; in assay [2], 1.84; in assay [3], 0.989; in assay [5], 0.055; in [6], 0.286; in assay [7], 0.0989. Further, the composite z-score in [8] was 0.208; in [9], 0.139; in assay [10] it was -0.24; in [11], 0.178; in assay [13], 0.0863; in assay [14], 0.576. For the same compound, the composite z-score in [15] was 0.109; in assay [16] it was -0.176; in assay [17], -0.321; in assay [18], -0.16; in assay [19], 0.482; in assay [20] it was 1.5. The z-score in [4] is -0.496 (inactive); in assay [12], -2.14.
